High-throughput results from PubChem BioAssay.
In the library only some 27% were active in any assay of this set; here they are far more common.
sEH act – soluble epoxide hydrolase activators, primary screen, biochemical, human sEH; activation, % at 2 µM; purified human sEH enzymatic activity, activator screen; Bifunctional epoxide hydrolase 2 (Homo sapiens), P34913; 91,000 tested, 0.04% active; in the data active = activation above about 37%
Target sequence (P34913 whole entry, looked up): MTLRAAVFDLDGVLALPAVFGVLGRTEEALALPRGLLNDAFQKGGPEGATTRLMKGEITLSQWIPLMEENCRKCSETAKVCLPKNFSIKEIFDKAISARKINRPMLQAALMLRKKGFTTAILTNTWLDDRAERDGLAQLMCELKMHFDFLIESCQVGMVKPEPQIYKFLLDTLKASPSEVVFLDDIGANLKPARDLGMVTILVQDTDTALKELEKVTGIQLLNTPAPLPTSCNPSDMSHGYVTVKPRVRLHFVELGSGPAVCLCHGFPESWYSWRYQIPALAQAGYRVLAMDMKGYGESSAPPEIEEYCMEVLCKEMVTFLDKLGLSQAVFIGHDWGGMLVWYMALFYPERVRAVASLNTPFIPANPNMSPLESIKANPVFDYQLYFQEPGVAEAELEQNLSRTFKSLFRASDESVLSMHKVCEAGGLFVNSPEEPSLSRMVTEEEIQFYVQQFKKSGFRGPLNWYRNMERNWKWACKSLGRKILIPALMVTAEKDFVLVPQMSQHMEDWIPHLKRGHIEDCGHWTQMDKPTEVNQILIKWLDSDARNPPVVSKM
CYP2C19 inhib – blockers of cytochrome P450 2C19 activity – biochemical, luminescence, ADME assay, primary screen | P33261 | CYP2C19 Supersomes, luciferin-H EGE luminescence, 30 min | inhibition, % at 5 µM | 96,000 tested, 21% active;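 active = CYP2C19 inhibition above a set limit at 5 µM in the primary screen, cut at about 50% in these data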;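 also: plate controls were negative control wells for no effect and 2.5 mM tranylcypromine positive control for full effect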
CYP2C9 activ – human CYP2C9 activators, primary screen, biochemical, luminescence | Cytochrome P450 2C9 (Homo sapiens), P11712 | recombinant CYP2C9, luciferin-H conversion; hits give high values; factor 1 = untreated enzyme, 0 = blocked | activation factor at 5 µM | 96,000 tested, 1.4% active;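 active = activation factor of 2 or more for CYP2C9 at a 5 µM dose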;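 also: 0 = sulfaphenazole-blocked wells and 1 = vehicle-only wells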
CYP2C9 inh – blockers of cytochrome P450 2C9 activity – biochemical, luminescence, ADME assay, primary screen; P11712; CYP2C9 Supersomes, luciferin-H conversion; inhibition, % at 5 µM; 96,000 tested, 20% active;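 active = blocking of liver enzyme CYP2C9 beyond about 50% at 5 µM, limit read from the data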
sEH inhibitor – soluble epoxide hydrolase inhibitors, primary screen, biochemical, human sEH; Bifunctional epoxide hydrolase 2 (Homo sapiens), P34913; recombinant human sEH enzymatic activity assay; inhibition, % at 2 µM; 91,000 tested, 0.34% active; AID 707, 2007; in the data active = inhibition above about 80%
CYP2C19 activ – human CYP2C19 activators, primary screen, biochemical, luminescence; Cytochrome P450 2C19 (Homo sapiens), P33261; recombinant CYP2C19, luciferin-H EGE luminescence; hits give high values; 0 = fully inhibited enzyme, 1 = untreated enzyme; activation factor at 5 µM; 96,000 tested, under 10 active;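 active = activation factor of at least 2 at 5 µM in the primary screen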;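 also: 0 = wells with 2.5 mM tranylcypromine and 1 = vehicle-only wells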
The depositor's hits bear a star; x = no result given.

SMILES | sEH act | CYP2C19 inhib | CYP2C9 activ | CYP2C9 inh | sEH inhibitor | CYP2C19 activ
CCCCNc1c2c3c(cccc3n(C)c1=O)C(=O)c1ccccc1-2 | -2 | x | x | x | 6 | x
O=C(Cc1ccccc1)Nc1nonc1NC(=O)c1ccccc1 | 18 | 27 | 0.3 | 70* | -18 | 0.7
Cc1ccc(C)n1NC(=O)c1ccccc1O | 1 | 19 | 0.6 | 45 | -2 | 0.8
COc1ccc(OC)c(C(=O)Cn2nnc3ccccc3c2=O)c1 | -6 | -10 | 1.1 | -5 | 7 | 1.1
Cc1ccc(OCC(=O)N/N=C/c2cn[nH]c2-c2ccc(Cl)c(Cl)c2)cc1 | 9 | 14 | 0.5 | 52* | -7 | 0.9
CC(=O)OC(/C(O)=C(\C#N)c1nc2ccccc2[nH]1)c1ccccc1 (stereo unspecified) | -2 | 34 | 0.3 | 66* | 1 | 0.7
N#CC1=C(N)OC2=C(C(=O)CCC2)C12CCC1(CC2)OCCO1 | 12 | 5 | 1 | 1 | -13 | 0.9
CC1CN(C(=O)CN2C(=O)c3ccccc3C2=O)CC(C)O1 (stereo unspecified) | -9 | -3 | 1 | -1 | 8 | 1
O=C(c1ccc(Cn2cc(Br)cn2)o1)n1cccn1 | -8 | 55* | 0.8 | 21 | 8 | 0.5
Cc1ccc(-n2nnnc2SCC(=O)Nc2ccc3c(c2)COC3=O)cc1C | -50 | 20 | 1 | -3 | 50 | 0.8
CC(C)CC(c1nnnn1Cc1ccccc1)N1CCN(C(=O)c2ccco2)CC1 (stereo unspecified) | -3 | 87* | 0.3 | 65* | 3 | 0.1
c1coc(CNC2C3CC4CC(C3)CC2C4)c1 (stereo unspecified) | 2 | 11 | 0.9 | 13 | -5 | 0.9
COc1ccc(S(=O)(=O)N2CCC(C(=O)NCc3ccccn3)CC2)cc1Cl | -1 | 32 | 2.2* | -120 | 4 | 0.7
Fc1ccc(CN2CCCCCCC2)cc1F | 1 | 27 | 0.9 | 6 | 0 | 0.7
CCCCOC(=O)Nc1sc2c(c1C(=O)OC)CCC2 | x | -20 | 1.2 | -23 | x | 1.2
Cc1cc(OC(=O)c2ccc(S(=O)(=O)N(C)C)cc2)cc(=O)o1 | -12 | 4 | 1 | -4 | 11 | 1
CN1c2ccccc2C(C)(C)C12C=Cc1cc(O)ccc1O2 (stereo unspecified) | 1 | 76* | 0.4 | 61* | 1 | 0.2
CCn1c(SC)nnc1-c1sc2cc(Cl)ccc2c1Cl | -9 | 36 | 1.4 | -35 | 11 | 0.6
COc1ccc([C@H]2[C@@H](C#N)[C@H](C#N)N3CCCN23)cc1 | -2 | x | x | x | 3 | x
CCCc1nnc(NC(=O)CSc2ncn[nH]2)s1 | 12 | 36 | 0.9 | 6 | -11 | 0.6
COc1ccc(CNc2ccccc2)cc1Br | -7 | x | x | x | 7 | x
CCCN(CCC)C(=O)CC(c1ccc(F)cc1)c1ccco1 (stereo unspecified) | -4 | 51* | 0.4 | 55* | 5 | 0.5
COC(=O)c1ccc(CNC(=O)CNc2cc(C(F)(F)F)ccc2N2CCOCC2)cc1 | x | 45 | 0 | 95* | x | 0.5
CSc1cccc(NS(=O)(=O)c2ccc3c(c2)oc(=O)n3C)c1 | x | 97* | 0.5 | 53* | x | 0
CCOCCCN1CN(S(=O)(=O)c2ccc(Cl)cc2)c2nc3ccccc3nc21 | 7 | 54* | 0.2 | 81* | -3 | 0.5
SMILES | sEH act | CYP2C19 inhib | CYP2C9 activ | CYP2C9 inh | sEH inhibitor | CYP2C19 activ
CN(C)/C=N/c1c(C(=O)NCc2ccccc2)nnn1Cc1ccccc1 | -15 | 0 | 0.9 | 6 | 17 | 1
COc1cc2c(cc1OC)C1(Nc3c-2c(Cc2ccccc2)nn3-c2ccccc2)C(=O)Nc2ccccc21 (stereo unspecified) | -8 | 0 | 0.6 | 41 | 5 | 1
O=C1NC(NS(=O)(=O)c2ccccc2)(C(F)(F)F)C(=O)N1Cc1cccnc1 (stereo unspecified) | 5 | 3 | 0.3 | 67* | -3 | 1
CS(=O)(=O)Nc1ccc(S(=O)(=O)NCCc2ccccc2)cc1 | 2 | 14 | 0.9 | 12 | 1 | 0.9
CC(/C=N/NC(=O)c1cc(-c2ccncc2)nc2ccccc12)=C\c1ccco1 | -8 | 96* | 0 | 100* | 10 | 0
CCC(=O)N1CCc2cc(S(=O)(=O)NCCN3CCCCC3CC)ccc21 (stereo unspecified) | -11 | 0 | 1.2 | -17 | 9 | 1
Cc1cc(C)nc(NN2C(=O)/C(=C/c3ccc(O)cc3)SC2=S)n1 | 0 | 0 | 3.2* | -224 | 2 | 1
